Structures are written as SMILES. Screen size: about 190,000 compounds; about 1,300 (0.68%) were called active. Only a selection was taken, and actives are over-represented in it overall. A number with no mark means an inactive call. Cut-off read from the data, not from the text of the source: active = inhibition above about 50%; inactive = the rest.

Sequence of Mannose-6-phosphate isomerase (Homo sapiens) (P34949 whole entry, looked up): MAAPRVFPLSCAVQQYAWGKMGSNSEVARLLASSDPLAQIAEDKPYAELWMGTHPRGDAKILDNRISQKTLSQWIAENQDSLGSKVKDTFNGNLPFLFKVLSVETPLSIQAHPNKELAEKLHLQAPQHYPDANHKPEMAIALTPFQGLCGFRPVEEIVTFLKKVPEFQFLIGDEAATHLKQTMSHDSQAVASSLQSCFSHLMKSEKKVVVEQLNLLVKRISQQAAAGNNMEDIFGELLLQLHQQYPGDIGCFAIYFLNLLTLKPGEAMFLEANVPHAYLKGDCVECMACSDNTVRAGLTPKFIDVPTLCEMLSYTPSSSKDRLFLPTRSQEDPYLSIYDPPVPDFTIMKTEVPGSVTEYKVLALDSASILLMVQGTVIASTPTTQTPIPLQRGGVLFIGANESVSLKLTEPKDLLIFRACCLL

This assay concerns the target Mannose-6-phosphate isomerase (Homo sapiens) (UniProt P34949). Nature of the assay: MPI inhibition at elevated mannose 6-phosphate – biochemical, fluorescence intensity, high mannose 6-phosphate, primary screen (AID 1220). The note with it: recombinant PMI enzyme, coupled fluorescence intensity; at 20 µM; hits give high values.
For the molecule `CCOc1ccc(NC(=O)C2CC(C)=C(C)CC2C(=O)O)cc1` (stereo unspecified), the inhibition (as a rule, the change of the read-out against control, counted positive when it falls) is 0.7%. To `Cc1c(Cc2ccccc2)sc(/N=C/c2c(O)ccc3ccccc23)c1C(N)=O` belongs 29.8%; to `CC1CCC(C(C)C)C(OP(=O)(c2ccc(N(C)C)cc2)C(O)c2cccnc2)C1` (stereo unspecified), -4.5%.

Turning to `CC(=O)Nc1ccc(S(=O)(=O)Oc2ccc3c(c2)C(C)=CC(C)(C)N3)cc1`, the inhibition was 29.5%. With `CCCCCC(=O)Nc1cc2[nH]c(=O)cc(COC)c2cc1C`, the inhibition is -2.7%. To `COc1ccc(NC(=O)c2cccc(S(=O)(=O)N3CCOCC3)c2)cn1` belongs -1.9%. To `COc1cc([N+](=O)[O-])ccc1NC(=O)CCCOc1cccc(C)c1C` belongs 9.2%; to `CCn1c(CNc2ccc(F)cc2)nnc1SCC(=O)N1CCCc2ccccc21`, 27.9%; to `COc1cccc(NC(=O)c2ccc(-c3ccccc3[N+](=O)[O-])o2)c1`, -0.2%.

In the case of `Cc1c(N=CC=Nc2c(C)n(C)n(-c3ccccc3)c2=O)c(=O)n(-c2ccccc2)n1C`, the inhibition was -5.1%. The value for `COC1=C(c2ccccc2)C(=O)c2ccccc2C1=O` was -57.4%. To `O=C(CSc1nnc(SCc2cccc3ccccc23)s1)Nc1ccc(C(=O)O)cc1` belongs 10.4%; to `Oc1ccc(Cl)cc1N=Cc1sc2ccccc2c1Cl`, 55.5% (active). The value for `COc1ccc(CNCC(O)(c2ccccc2)c2ccccc2)cc1OC` was -0.4%. Regarding `COCCNC(=O)/C(C#N)=C/c1cc(Br)c(O)c(OC)c1`, the inhibition is 15.5%. The value for `O=C(NCc1ccc(N2CCCC2=O)cc1)c1cn(CCc2ccccc2)nn1` was 3.8%; that for `Nc1ccc2ncccc2c1N` was 49.6%. For the molecule `COCc1cc(/C=N\NC(=O)COc2ccc(Cl)cc2)ccc1OC`, the inhibition was -2%.

Take `O=c1c2c(-c3ccc([N+](=O)[O-])cc3)csc2nc2n1CCC2`: the inhibition is 28.9%. The value for `COC(=O)C1=C(C)N(CCc2ccc(OC)c(OC)c2)C(=O)/C1=C\c1ccc(O)cc1` was 6%; that for `Clc1ccc(C2=NCCN2)cc1` was 1.4%; that for `CN(C)/C=N/C1=C(C#N)C(c2cccs2)c2ccc3ccccc3c2O1` (stereo unspecified) was 55.2% (active). To `O=C(NC(=S)N1CCCCC1)c1cccnc1` belongs -1.5%; to `O=C(C1CCCCC1)N1CCN(S(=O)(=O)c2ccc(Br)cc2)CC1`, 1.8%.

With `O=C(COC(=O)c1ccc2c(=O)n3c(nc2c1)CCC3)NC1CCS(=O)(=O)C1` (stereo unspecified), the inhibition is -5.4%. For the molecule `CCOC(=O)C(C(=O)OCC)c1cc(Br)c2noc3c2c1C(=O)c1ccccc1-3`, the inhibition was 52.1% (active).

Take `COc1ccccc1CN1CCNC(=O)C1CC(=O)NCc1csc(C)n1` (stereo unspecified): the inhibition was 9.7%. To `CN(C)NC(=S)Nc1ccc2nc(-c3ccccn3)c(-c3ccccn3)nc2c1` belongs -38.7%. To `COC(=O)c1oc2ccccc2c1NC(=O)CN1CCCC1` belongs 6.8%; to `O=C1CC(N2CCN(c3ccc(O)cc3)CC2)C(=O)N1c1ccc2c(c1)OCO2` (stereo unspecified), 60.4% (active); to `Cn1cc(S(=O)(=O)CC(=O)Nc2ccc3c(c2)OCO3)c2ccccc21`, 25.7%. To `OCCn1c(CSc2nc3ccccc3n2CCO)nc2ccccc21` belongs 3%. In the case of `O=C(Nc1ccc(Cl)cc1)N(Cc1nnc2n1CCCCC2)c1ccccc1`, the inhibition is -8.1%. To `CCCc1cc(=O)oc2c(C)c3occ(C)c3cc12` belongs 2.8%; to `O=[N+]([O-])c1cc2oc3c(c2c(C=NCc2ccncc2)c1O)CCCC3`, 52.5% (active). To `COc1cccc(C(=O)NC(=S)Nc2ccc3oc(=O)ccc3c2)c1` belongs 4.1%. To `CCCN(CCC)C(=O)CC(c1ccccc1)c1cc(Br)ccc1O` (stereo unspecified) belongs 17.3%; to `O=C(COc1ncnc2cc([N+](=O)[O-])ccc12)N(CCc1ccccc1)Cc1ccccc1`, 16.7%; to `CCN(C(=O)COc1cccnc1[N+](=O)[O-])C1CCS(=O)(=O)C1` (stereo unspecified), 43.2%. Take `Cc1cccc(Nc2nc(-c3c(C)nc4ccccn34)cs2)c1`: the inhibition was 47%. To `CC(Cl)c1cc(-c2ncc(C(F)(F)F)cc2Cl)no1` (stereo unspecified) belongs -4.3%; to `NNC(=O)COc1ccccc1[N+](=O)[O-]`, 4.8%; to `O=S(=O)(Nc1cccc2[nH]ncc12)c1cccs1`, 5.1%. Consider `CCOC(=O)c1c(C)oc2c(CC(=O)c3ccccc3)c(Cl)c(O)c(O)c12`, for which the inhibition is 8.9%. To `CCOc1cc(N2CCCC2)ccc1[N+](=O)[O-]` belongs 53.4% (active); to `CCOc1ccccc1-n1cnc2cc(C(=O)NCc3ccco3)ccc21`, -4.7%; to `Cc1cc2n(n1)SC(Nc1ccccc1)N2` (stereo unspecified), -0.8%. As to `COc1ccc(NC(=O)NS(=O)(=O)c2ccc(C)cc2)c(OC)c1`, the inhibition is 57.2% (active).

`O=C(/C=C\NCC(=O)c1ccccc1)c1ccc(F)cc1`: the inhibition is -70.8%. `CN(C(=O)CSc1nnc(-c2ccc(F)cc2)c2ccccc12)C1CCS(=O)(=O)C1` (stereo unspecified): the inhibition was -14.8%. The value for `N#CCCn1cc(C(=O)N2CCOCC2)c(-c2ccc3c(c2)OCCO3)n1` was 5.1%; that for `CCCNS(=O)(=O)c1ccc(CCC(=O)Nc2ccc3c(c2)OCCO3)cc1` was 50.1% (active). To `CC(C)C(=O)NC(NC(=O)C(C)C)c1ccc([N+](=O)[O-])cc1` belongs -13.1%; to `COc1ccc2c(c1)CCc1sc(NC(=O)c3ccco3)nc1-2`, 60.6% (active); to `Nc1ccc(N2CCCCC2)c2nonc12`, 68.3% (active). To `O=C(NC1=C(Nc2ccc(F)cc2)C(=O)c2ccccc2C1=O)c1ccc(Cl)cc1` belongs 55.3% (active); to `Nn1c(SCc2ccccc2)nc2c(cnn2-c2ccccc2)c1=O`, 4.9%. For `O=C(O)/C(=C\c1ccccc1Cl)c1ccc(S(=O)(=O)N2CCCCC2)s1`, the inhibition was -23%. Regarding `O=c1[nH]c2ccccc2n2cnnc12`, the inhibition was -5.9%. To `CCOC(=O)C1=C(CSc2nc(CC)c(C)cc2C#N)OC(N)=C(C#N)C1c1ccccc1` (stereo unspecified) belongs 11.9%. Turning to `COc1ccc(OCC(=O)Nc2cccc3ncccc23)cc1`, the inhibition was 3.4%.

As for `O=C(Nc1cc(N2CCOCC2)ncn1)NC1(C(F)(F)F)Oc2ccccc2O1`, the inhibition was 7.9%. To `Cc1ccc2nsnc2c1S(=O)(=O)Nc1cccc2nsnc12` belongs 50.1% (active). Regarding `O=C(CN1C2CCCC1CC(NC(=O)c1ccccc1)C2)Nc1nccs1` (stereo unspecified), the inhibition was -12.4%. The value for `CN(CC(=O)Nc1ccc(N2CCOCC2)cc1)C(=O)C1CCCC1` was 9.6%. To `Cc1ccc(C(=O)CSc2n[nH]c(C)n2)cc1` belongs -0.9%. The value for `C=CCc1c(OC)ccc2ccc(=O)oc12` was 0.3%; that for `Fc1ccc(Nc2cccc3nccnc23)cc1` was 26.2%; that for `O=[N+]([O-])c1ccc(Cl)c(C2Nc3cccc4cccc(c34)N2)c1` was 60.2% (active). On to `Cc1sc(/N=C/c2c(O)ccc3ccccc23)c(C#N)c1C`, for which the inhibition is -3.6%. The value for `CC(=O)NC(=S)Nc1sc2c(c1C(N)=O)CCC(C)C2` (stereo unspecified) was -3%; that for `C=CCn1c(SCC(=O)NC(=O)NC)nnc1C1CCCCC1` was -11.2%; that for `O=C(c1sc2ccccc2c1Cl)N(Cc1ccccc1Cl)C1CCS(=O)(=O)C1` (stereo unspecified) was 1.4%. To `Cc1ccc(NC(=S)NC2CCN(Cc3ccccc3)CC2)cc1` belongs 8.2%; to `O=C(NC1CCCCC1)c1ccc(NS(=O)(=O)c2cccc3cccnc23)cc1`, -3.4%; to `CC(C)OCCCNc1ncc2c(n1)CC(c1ccccc1)CC2=O` (stereo unspecified), 53.2% (active).

Turning to `CC1Cc2cc(/C(O)=C3/C(=O)C(=O)N(CCCn4ccnc4)C3c3ccncc3)ccc2O1` (stereo unspecified), the inhibition is -10.1%. The value for `Cc1ccsc1C(=O)NNC(=O)C1CC=CCC1C(=O)O` (stereo unspecified) was -4.3%. The value for `CCC(=O)NCCNc1nc2cc(C)cc(C)c2cc1C#N` was 12.8%; that for `CC(C)(C)[C@H]1C=C(C(=O)N2CCN(Cc3ccc4c(c3)OCO4)CC2)O[C@@H](OCc2ccc(CO)cc2)C1` was 2.7%; that for `CCC(=O)N(CC)C1=C(O)c2ccccc2C(=O)C1=O` was 15.9%. The value for `Nc1ccc(O)cc1C(=O)OCC(=O)c1ccc(C2CCCCC2)cc1` was 60.3% (active); that for `O=C(c1cnc2n(c1=O)CCS2)N(c1ccccc1)C1CCCCC1` was -10.4%; that for `O=C(Cc1ccccc1)NCC(=O)N1CCCCC1` was -8%. With `Nc1ccc(CCS(N)(=O)=O)cc1`, the inhibition was -2.1%. To `O=C(c1cccc(F)c1F)N1CCCC1` belongs -8.2%. The value for `CCOc1ccc(NCC2CCOC(C)(C)C2)cc1` (stereo unspecified) was 50.9% (active). The value for `O=C(Nc1ccc(F)cc1)c1cccc(N2C(=O)C3C4CCC(C4)C3C2=O)c1` (stereo unspecified) was 9.3%; that for `COc1ccc(NC2SC(=O)N(CC(=O)O)C2=O)cc1` (stereo unspecified) was 12.1%. On to `CCN(CC)c1ccc(/C=N/N(c2ccccc2)c2ccccc2)c(O)c1`, for which the inhibition is 30%.

For `CCc1nnc(N/N=C/c2ccccc2F)n1N`, the inhibition was 5.2%.

Consider `Cc1cccc(C(=O)NC2CCN(CC(=O)NCc3cccs3)CC2)c1`, for which the inhibition was -0.6%. To `COc1ccc(OC)c2sc(NC(=O)CCSc3ccccc3)nc12` belongs 2.1%; to `C=CCc1cc(/C=C2/NC(=S)NC2=O)cc(OC)c1O`, 15.3%; to `NC(=O)C1=C[C@@H](c2ccc(C(F)(F)F)cc2)C[C@@H](OCc2ccc(CO)cc2)O1`, 61.6% (active). On to `CCN(CCO)c1ccc(NC(=S)Nc2cccc(S(=O)(=O)N(C)C)c2)cc1`, for which the inhibition is 54.1% (active).

For the molecule `O=C(Nc1ccccc1)C1=C[C@H](c2ccccc2)C[C@H](OCc2ccc(CO)cc2)O1`, the inhibition is 8.7%. As for `c1ccc2c(c1)nc1sccn12`, the inhibition is -4.9%. The value for `C=CCOc1c(Cl)cc(CNc2ccc3[nH]c(=O)[nH]c3c2)cc1OC` was 35%. `Oc1ccc2ccccc2c1CN1CCN(c2ccccc2F)CC1`: the inhibition was 29.8%. Consider `Cc1ccc(C2NC(=O)NC(O)(C(F)(F)F)C2C(=O)c2ccccc2)o1` (stereo unspecified), for which the inhibition is -19.5%. To `O=C(CN1C(=O)COc2ccccc21)N1CCc2ccccc21` belongs 1.2%; to `CCOC(=O)CNC(=O)CSc1nnc(-c2ccco2)n1N`, 6.3%. To `COc1cccc(CC2(CO)CCN(Cc3ccc4cccc(F)c4n3)CC2)c1` belongs 13.1%. The value for `O=C1NC(c2ccccc2)=C(c2nc3ccccc3s2)C(c2ccccc2)N1` (stereo unspecified) was 14.1%.

For the molecule `O=[N+]([O-])c1ccc(O)c(C=Nc2ccc3nc(-c4ccccc4)[nH]c3c2)c1`, the inhibition is 8.2%.
